Legend:
[1] = target: T1, HIV-1 reverse transcriptase (HIV RT) (Human immunodeficiency virus, UniProt P03366;P03366 P03366:600-1159,P03366:600-1039); experiment: MST; two 5' flanking nucleotides deleted; conditions: tags: His-tag (inferred from Ni-NTA immobilisation); XNA; TNA at all positions
[2] = target: T1, HIV-1 reverse transcriptase (HIV RT); experiment: MST; five 3' flanking nucleotides deleted; conditions: tags: His-tag (inferred from Ni-NTA immobilisation); XNA; TNA at all positions

Sequence	binding signal [1]	binding signal [2]
TAGTAAATTGATTTAAAAATTTCATAAATGCTACATAA	~3 fold reduction in affinity	–
AATAGTAAATTGATTTAAAAATTTCATAAATGCTA	–	~3 fold reduction in affinity

— patent US20200347384, “Screening artificial nucleic acids by particle display” (THE REGENTS OF THE UNIVERSITY OF CALIFORNIA, published 2020)
